# High-throughput results as filed in PubChem BioAssay.
# A selection: hits, their analogues and other compounds. The true share with any hit is near 9.5%.
# RE007 growth inh = less growth of the S. pombe RE007 Vpr strain | 360,000 tested, 0.21% active | Potency, µM (highest dose often 92.2 µM), for the others: at the top dose activity change, negative = less growth, most hits filed as inhibitors | S. pombe RE007 Vpr strain, BacTiter-Glo ATP luminescence, 24 h; active means well fitted falling curve with a large enough effect; inconclusive means small, poorly fitted or top-dose-only effect; inactive means no such curve, though single readings can be large or run the other way; further: on the % scale 0 is the no-effect control and ±100 the full control effect; nearly all actives have a fitted effect of over 50% in size
#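 Fission yeast RE007 carrying one integrated HIV-1 vpr copy, seeded at OD 0.01 in PMG+AL medium with 23 nL pinned compound. Grown 24 h at 30 degrees; viability read by BacTiter-Glo luminescence after 5 min.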
# Pf growth 48h = P. falciparum growth inhibition at 48 hours (one generation); 310,000 tested, 5.9% active; Potency, µM (top dose mostly 28.7 µM), for the others: at the highest dose activity change, negative = inhibition, actives largely listed as inhibitors; P. falciparum luciferase growth in erythrocytes, 48 h; AID 504832; active means well fitted inhibition curve with a large enough effect; inconclusive means small, poorly fitted or top-dose-only effect, or another doubt; inactive means no such curve, though single readings can be large or run the other way; further: on the % scale 0 is the no-effect control and ±100 the full control effect
#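 Luciferase-expressing parasites in RBCs, 2% Hct / 0.1% parasitemia final; RPMI 1640 + 0.5% Albumax; 37 C, 5% CO2, one generation; luminescence read-out, lower signal = inhibition.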
# SARS PLP yeast = blocks SARS-CoV papain-like protease in a yeast assay | S. cerevisiae expressing SARS-CoV PLpro, growth rescue | Potency, µM (titrated, usually from 32.9 µM), inactives show top-dose activity, positive = growth rescue, most hits filed as activators | 330,000 tested, 0.19% active; further: 0% is about no effect; nearly all actives have a fitted effect of over 55% in size
# Pf growth 96h = inhibits malaria parasite growth, 96 h; P. falciparum luciferase reporter growth, 96 h; Potency, µM (series often up to 28.7 µM), inactives show at the top dose activity change, negative = inhibition, usual class: inhibitors; 320,000 tested, 6.9% active; AID 504834; active means well fitted inhibition curve with a large enough effect; inconclusive means small, poorly fitted or top-dose-only effect, or another doubt; inactive means no such curve, though single readings can be large or run the other way; further: on the % scale 0 is the no-effect control and ±100 the full control effect
#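 P. falciparum expressing integrated firefly luciferase, in erythrocytes at 2% hematocrit, 0.05% parasitemia, incubated with compounds 96 h at 37 C, 5% CO2. Growth inhibition read as loss of luminescence; two-generation exposure targets delayed-death apicoplast inhibitors.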
# NS1 function inh = inhibitors of influenza NS1 protein function | Potency, µM (titrated, usually from 46.1 µM), for inactives: top-dose activity, positive = more growth | 270,000 tested, 0.4% active | AID 2326; further: actives are rising curves; nearly all actives have a fitted effect of over 50% in size
#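 A cell-based growth assay was used: compounds that relieve NS1-induced slow growth of budding yeast raise OD600. Assay medium was yeast nitrogen base with ammonium sulphate and -URA supplement, pH 6.0, with 2% galactose.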
# * = called active by the depositor; ? = inconclusive; · = not tested or not shown; [ ] = dose if it differs, or a comment. Unless noted, the call rests on the fitted dose curve. Potency means the concentration at half of the fitted maximal effect.
SMILES,RE007 growth inh,Pf growth 48h,SARS PLP yeast,Pf growth 96h,NS1 function inh
CCOc1cc(S(=O)(=O)N2CC=C(c3ccc(F)cc3)CC2)c(OCC)cc1-n1cnnn1,0.4%,7.38µM*,-4.2%,?,-23.0%
COc1ccc(-c2[nH]ncc2[C@@H]2C[C@H]3CN(Cc4ccccc4C)C(=O)[C@]34CCCN24)cc1,-6.0%,3.29µM*,0.2%,6.1%,4.9%
COC(=O)c1sccc1NC(=O)Nc1ccc(F)cc1,?,28.1%,-14.9%,-12.2%,-32.8%
CC1(c2nnnn2Cc2ccccc2)CCC(=O)N1CC1CCCCC1 (configuration not stated),1.5%,·,·,·,·
C/C(=N\NC(=O)c1c(Cl)c(C)nn1C)c1cccc(NC(=O)C2CCCC2)c1,16.3%,-23.4%,1.7%,?,-30.0%
SC(COCc1ccccc1)CN1CCN(Cc2ccc3c(c2)OCO3)CC1 (configuration not stated),8.3%,?,-30.2%,8.28µM*,14.0%
O=C1NC(=O)C(CCc2ccncc2)(Cc2cccc(Cl)c2Cl)C(=O)N1c1ccc(Br)cc1 (configuration not stated),-10.9%,?,-55.0%,5.22µM*,10.2%
CCOC(=O)N/N=C/c1ccc(OCCSc2ccc(Cl)cc2)c(OCC)c1,-11.1%,1.85µM*,-11.4%,3.29µM*,-18.6%
Cc1cccc(OCc2nnc(SCC(=O)N(C(C)C)C(C)C)n2Cc2ccco2)c1C,-7.9%,11.7µM*,-2.8%,?,-14.4%
N#Cc1nc(NCC(F)F)nc(Nc2cc(F)cc(F)c2)n1,·,10.4µM*,-1.4%,?,·
O=c1[nH][nH]c2c1C(c1ccc(Cl)c(Cl)c1)OC(CCc1ccccc1)C2 (configuration not stated),2.5%,·,·,·,·
CC(=O)c1ccc(-c2cnc3c(NC=O)cc(-c4ccccc4Oc4ccccc4)cn23)cc1,-8.3%[18.4 µM],·,·,·,·
NNC(=O)COc1ccc(F)cc1,-7.3%,0.0%,-10.9%,-14.9%,-1.7%
CCCCCC(O)C=CC1C(O)CC(O)C1CC=CCCCC(=O)O (configuration not stated),13.6%,·,·,·,·
Cc1cc(=O)n2nc(N3CCCC(C(=O)N4CCOCC4)C3)sc2n1 (configuration not stated),-2.1%,1.0%,1.3%,11.7µM*,7.1%
CC(=O)N(CCCNC(=O)c1ccccc1)C(=O)c1ccccc1,5.9%,16.3%,-2.4%,99.0%,·
COc1cccc(C(=O)c2c[nH]c(C(=O)NCCCN3CCOCC3)c2)c1,6.7%,-13.6%,-0.6%,2.0%,-4.3%
Cc1ccc(S(=O)(=O)N2CCN(C(=O)c3cc4c(C)nn(-c5ccccc5C)c4s3)CC2)cc1,-3.7%,4.65µM*,3.9%,3.29µM*,?
Cc1c(F)cccc1NS(=O)(=O)c1ccc2c(c1)c(=O)n(C)c(=O)n2C,10.0%,-13.1%,0.5%,?,·
O=C(CN1C(=O)c2ccccc2S1(=O)=O)Nc1cccc(S(=O)(=O)N2CCCCC2)c1,20.3%,·,-2.7%,·,·
O=C(NCc1ccco1)C1(S(=O)(=O)c2ccccc2)CC=CC1,-18.0%,34.2%,2.8%,0.0%,10.9%
COc1ccccc1C(=O)N1CCCC(C)(C(=O)NS(=O)(=O)C2CC2)C1 (configuration not stated),8.8%,·,·,·,·
Brc1ccc(-c2csc(N3CCC(c4ccccc4)C3)n2)cc1 (configuration not stated),11.9%,31.2%,-2.4%,8.28µM*,1.0%
COc1cc(/C=C2\SC(=S)N(NS(=O)(=O)c3ccc(C)cc3)C2=O)cc(OC)c1OC,-9.1%,4.65µM*,-1.6%,?,1.2%
O=S(=O)(c1ccccc1)N1CCN(c2nnc(-c3ccccc3)c3ccccc23)CC1,-9.8%,?,0.1%,4.15µM*,1.9%
SMILES,RE007 growth inh,Pf growth 48h,SARS PLP yeast,Pf growth 96h,NS1 function inh
O=C(O)C1(c2ccccc2)CCN(S(=O)(=O)c2cccc(Cl)c2)CC1,21.0%,26.2%,-0.6%,22.8%,-3.9%
S=C1NC(c2ccccc2)=CC(c2ccccc2)N1 (configuration not stated),2.8%,10.4µM*,21.4%,?,6.7%
CC(=O)N1CCc2cc(S(=O)(=O)NCCC(=O)Nc3cc(C)cc(C)c3)ccc21,11.9%,?,2.2%,5.22µM*,-7.5%
CCc1ccc(C2NC(c3ccc(CC)cc3)C([N+](=O)[O-])C(C)(C)C2[N+](=O)[O-])cc1 (configuration not stated),-4.5%,?,7.0%,13.1µM*,21.7%
CN1CCN(S(=O)(=O)c2ccc(NC(=O)Nc3cccc(Cl)c3)cc2)CC1,19.1%,2.94µM*,3.5%,1.8%,-17.0%
Cc1cc(C)n(CCO)c(=O)n1,0.2%,8.9%,8.6%,2.33µM*,-4.8%
Cn1c(=O)n(CC(=O)N2CCN(c3nnc(-c4ccccc4)c4ccccc34)CC2)c2ccccc21,13.3%,17.4%,-13.3%,13.1µM*,-7.1%
O=S1(=O)N[C@H]2CC[C@@H]3NS(=O)(=O)N[C@H]4CC[C@H](N1)N4S(=O)(=O)N23,·,·,·,·,4.4%
O=C(Nc1ccccc1F)N(CCCN1CCOCC1)Cc1cc2cc3c(cc2[nH]c1=O)OCCO3,?,?,-8.7%,31.8%,-2.0%
O=C(Nc1nnc(C2CC2)o1)c1ccc(S(=O)(=O)N2CCCCC2)cc1,17.5%,?,0.4%,16.5µM*,-10.8%
CN1CCN(CCCC(=O)c2ccc(F)cc2)CC1,-0.9%[3.69 µM],26.1%,0.3%,?,-2.8%
Cc1ccnc(NC(=O)C(Cc2ccccc2)NC(=O)c2ccccc2)c1 (configuration not stated),-13.8%,?,-1.6%,?,·
COc1cccc(Cn2c(C3CC3)nc3ccc(NC(=O)c4ccco4)cc3c2=O)c1,·,3.7µM*,-7.4%,·,-35.6%
O=C(Nc1cccc(S(=O)(=O)Nc2ccc(Cl)cc2)c1)c1ccc[n+]([O-])c1,-7.0%,-22.6%,-0.4%,-5.2%,3.4%
Cc1cc(C)n2nc(SCC(=O)N3CCCC(C)C3)nc2n1 (configuration not stated),1.3%,·,1.0%,·,·
CCCCCCC(C)(C)c1ccc([C@@H]2C[C@H](O)CC[C@H]2CCCO)c(O)c1,-1.0%[18.4 µM],4.65µM*,·,5.22µM*,-66.8%
O=C(OCc1ccc(F)cc1)c1ccc2c(c1)-c1ccccc1C2=O,-5.5%,-4.9%,-0.2%,103.1%,-5.4%
O=C(O)[C@@H]1[C@@H]2C[C@H]([C@@H](Br)[C@H]2N2C(=O)CCC2=O)[C@@H]1C(=O)O,·,·,·,·,15.4%
CC(C)(C)C(=O)[C@@H]1[C@@H]2C(=O)N(C3CCCCC3)C(=O)[C@@H]2[C@H]2c3ccccc3C=CN12,2.4%[3.69 µM],·,-2.3%,14.7µM*,?
Cc1ccc(NC(=O)/C(C#N)=C/c2cc(C)n(-c3ccc(N4CCOCC4)c([N+](=O)[O-])c3)c2C)c(C)c1,-8.5%,?,-1.7%,11.7µM*,7.6%
Cc1ccccc1C(=O)NC(=S)Nc1sc2c(c1C#N)CCC(C)C2 (configuration not stated),7.5%,53.7%,2.2%,14.3%,18.9%
O=[N+]([O-])c1ccc(COc2cccc(CN3CCCCC3)c2)cc1,-17.6%,·,·,·,·
COc1ccccc1NCC(=O)N/N=C/c1c(O)ccc2ccccc12,3.8%,?,-0.2%,0.0%,0.7%
CCOC(=O)c1c(NC(=O)COC(=O)c2ccccc2NC)sc(C(=O)N(C)C)c1C,-5.3%,?,-1.7%,5.22µM*,16.9%
